Our source for the outcome and AC50 values is PubChem BioAssay (EPA / NIEHS).

Assay [1] in a line: IUF_NPC2-5_cell_number_120hr: Cell Number Assessment at 120 hours in the Leibniz Research Institute for Environmental Medicine (IUF) Neural Progenitor Cell Migration and Differentiation Assay (NPC2-5) (AID 2284308; active = hit-call score of the fitted dose curve at least 0.9, where 1 is the maximum; inactive = score below 0.9;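 note: count of Hoechst-stained nuclei in migration zone around plated human neural progenitor spheres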). Summed up:
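Cell number is taken as all Hoechst-positive nuclei detected in the area into which cells migrate out of the sphere, scored at 120 h and referenced to DMSO solvent control, which was kept at no more than 0.1%.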

Assay [2] is described as follows: IUF_NPC2-5_viability_120hr: Viability Assessment at 120 hours in the Leibniz Research Institute for Environmental Medicine (IUF) Neural Progenitor Cell Migration and Differentiation Assay (NPC2-5) (AID 2284312; active = hit-call score of the fitted dose curve at least 0.9, where 1 is the maximum; inactive = score below 0.9). A digest of the protocol:
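Alamar blue resorufin fluorescence read after 5 days of differentiation, with compound present from day 0 and replenished at day 3. Primary hNPC spheres on laminin-coated plates, 37C; seven concentrations plus solvent control, fitted against DMSO.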

Assay [3] can be described thus: CCTE_Mundy_HCI_iCellGluta_NOG_NeuriteLength: CCTE's Neurite Outgrowth Assay in iCellGluta cells for Neurite Length, Mundy Lab (AID 2284318). Summed up: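 Automated high-content imaging of betaIII-tubulin (Alexa Fluor-488) and Hoechst-stained cells gave neurite length, normalized to the DMSO baseline.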
Assay [4] is described as follows: IUF_NPC1_cytotoxicity_72hr: Cytotoxicity Assessment at 72 hours in the Leibniz Research Institute for Environmental Medicine (IUF) Neural Progenitor Cell Proliferation Assay (NPC1) (AID 2284332).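 Note: rising LDH signal means more cytotoxicity.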 Summed up:
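Readout is fluorescence from LDH-dependent resazurin conversion, sampled from culture medium after compound contact lasting 72 h. Each well holds one 0.25-0.35 mm human progenitor sphere kept at 37C, 5% CO2 with EGF and FGF.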

The nature of assay [5]: TOX21_PR_BLA_Followup_Agonist_viability: Viability Assessment in the Tox21 HEK293 Progesterone Receptor (PR) Agonism Beta-lactamase Follow-Up Assay (AID 2283935).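 Note: signal loss means lower viability so actives are cytotoxic.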 Summed up: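 Viability is read as CellTiter-Glo luminescence, where loss of signal indicates cytotoxicity. The cells are PR-UAS-bla HEK293T given compounds for 16 hr at 37C and 5% CO2, in the same wells used for the bla readout.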

Assay [6] can be described thus: TOX21_PR_BLA_Followup_Antagonist_viability: Viability Assessment in the Tox21 HEK293 Progesterone Receptor (PR) Antagonism Beta-lactamase Follow-Up Assay (AID 2283936).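 Note: cells exposed to compound with R5020 agonist for 16 h; hits lower the luminescence signal meaning cytotoxicity.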 Summed up:
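PR-UAS-bla HEK293T cells in medium with 2% charcoal-stripped FBS were treated with compounds plus R5020 for 16 hr at 37C. After the beta-lactamase read, CellTiter-Glo was added to the same wells and luminescence read after 30 min at room temperature.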

The nature of assay [7]: TOX21_PR_LUC_Followup_Agonist_viability: Viability Assessment in the Tox21 HEK293 Progesterone Receptor (PR) Agonism Luciferase Follow-Up Assay (AID 2283941).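 Note: loss of signal means cytotoxicity so actives lower viability.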 A digest of the protocol:
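Seeding: HEK293-PR-A-luc, 3,000 cells/well, 5 h at 37C. Treatment: compound in DMSO, 16 h, 37C. Read: CellTiter-Glo ATP luminescence, signal loss taken as lower viability.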

Assay [8] concerns the target human Dual Specificity Protein Phosphatase 3 (DUSP3), DUSP3 (gene 1845) (UniProt P51452). As to the kind of experiment: NVS_ENZ_hDUSP3: NovaScreen (NVS) Enzymatic Assay for human Dual Specificity Protein Phosphatase 3 (DUSP3) (AID 2283152). A digest of the protocol: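 Cell-free fluorescence-intensity enzyme activity assay with recombinant protein and substrate; loss of signal fitted relative to DMSO baseline. Primary screen in duplicate at 25 uM, actives then run in concentration series; measured 0 h after dosing.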

Assay [9] addresses Cytochrome P450 2C19 (Homo sapiens) (UniProt P33261). As to the kind of experiment: NVS_ADME_hCYP2C19: NovaScreen (NVS) CYP450-related Enzyme Activity (ADME) Assay for human CYP2C19 (AID 2283113).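 Note: potency for inhibition seen as loss of fluorescent signal.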 A digest of the protocol: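 Chemicals first screened in duplicate at 10 uM against recombinant human enzyme produced in insect cells; confirmed actives then run as concentration series. Fluorogenic substrate turnover read by fluorescence after 1 h, normalised to acetonitrile.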

Assay [10] concerns the target rat Peripheral-type Benzodiazepine Receptor (PBR), Tspo (gene 24230) (UniProt P16257). In words: NVS_MP_rPBR: NovaScreen (NVS) Membrane Protein Assay for rat Peripheral-type Benzodiazepine Receptor (PBR) (AID 2283335). A digest of the protocol:
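Single-concentration duplicate screening at 25 uM preceded concentration-series retesting of actives. Binding of a specific radioligand to rat kidney membrane PBR was read by filtration radiodetection after 1 h, with plate-wise positive and negative controls.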

The nature of assay [11]: NVS_IC_rCaBTZCHL: NovaScreen (NVS) Ion Channel Assay for Calcium Channel, Type L, Benzothiazepine Site (CaBTZCHL) (AID 2283337). A digest of the protocol: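 Benzothiazepine-site binding was assessed in a tissue-derived, cell-free rat cortical membrane system. After 1.5 h exposure, radioactivity retained on filters was quantified by scintillation; positive and negative controls accompanied every plate.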

The target of the next assay is AR (gene 367) (UniProt P10275). In words: ACEA_AR_agonist_80hr: ACEA Biosciences xCELLigence Real-Time Cell Analysis on Androgen Receptor Agonism for Proliferation (AID 2283783).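 Note: hits increase impedance growth signal above DMSO baseline.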 A digest of the protocol:
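Eight concentrations, 1:4 serial dilution from a 100 uM final top, in biological duplicate. Impedance-based real-time growth of 22Rv1 cells after overnight baseline, recorded hourly and read at 80 hours. Controls: testosterone, MG132, assay media.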

Assay [12] has as its target Nucleoli Translocation, AR (gene 367) (UniProt P10275). In words: UPITT_HCI_U2OS_AR_TIF2_Nucleoli_Antagonist: University of Pittsburgh U2OS Androgen Receptor-Transcriptional Intermediary Factor 2 (AR-TIF2) Antagonism High Content Imaging Assay for Nucleoli Translocation (AID 2283997). Summed up:
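Antagonism is read as loss of nucleolar AR-RFP signal relative to DHT, imaged in U2OS cells also carrying GFP-TIF2. Compounds screened at 20 uM final, 0.2% DMSO; primary actives retested in triplicate.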

In assay [13] the target is human CYP19A1, CYP19A1 (gene 1588) (UniProt P11511). In words: NVS_ADME_hCYP19A1: NovaScreen (NVS) CYP450-related Enzyme Activity (ADME) Assay for human CYP19A1 (AID 2283098). Summed up: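 Primary testing was in duplicate at a single 10 uM concentration, with actives followed up in concentration-response series. Fluorescence read-out of recombinant enzyme activity at 0.5 h, cell-free. Acetonitrile was the negative-control baseline.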

Assay [14] in a line: STM_H9_OrnCyssISnorm_ratio: Stemina devTOX quickPredict H9 human embryonic stem cell (hESC)-based Assay for Ornithine (ORN):Cystine (CYSS) Ratio (AID 2283714). A digest of the protocol:
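Ratio of internal-standard-normalized ornithine to cystine, measured by UPLC-HRMS in spent media from the last 24 h. H9 cells kept pluripotent, dosed 72 h with daily media and compound renewal; DMSO 0.1% serves as baseline.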

Assay [15] in a line: STM_H9_NormalizedViability: Cytotoxicity Assessment at 120 hours in the Stemina devTOX quickPredict H9 human embryonic stem cell (hESC)-based Assay (AID 2283784). A digest of the protocol:
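Here, H9 cells received test compound with daily medium renewal. Each plate included methotrexate references (1uM, 5 nM), 0.1% DMSO and media blanks; CellTiter-Fluor RFU was normalized to DMSO.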

Read-out in assay [16]: Interferon-inducible T-cell alpha chemoattractant (ITAC), CXCL11 (gene 6373)
In words: BSK_hDFCGF_ITAC: BioMAP Diversity Plus: hDFCGF Assay for Interferon-inducible T-cell alpha chemoattractant (ITAC) Biomarker Activity (AID 2284251; active = hit-call score of the fitted dose curve at least 0.9, where 1 is the maximum; inactive = score below 0.9). Particulars: primary human foreskin fibroblasts. Summed up: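 I-TAC levels were read by ELISA on human dermal foreskin fibroblast primary cultures 24 h after dosing, analysed against DMSO in the positive direction. Cytotoxicity was assessed alongside by sulforhodamine B total-protein staining.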

Read-out in assay [17]: Matrix Metallopeptidase 9 (MMP9), MMP9 (gene 4318)
In words: BSK_BE3C_MMP9: BioMAP Diversity Plus: BE3C Assay for Matrix Metallopeptidase 9 (MMP9) Biomarker Activity (AID 2284283; active = hit-call score of the fitted dose curve at least 0.9, where 1 is the maximum; inactive = score below 0.9). To be noted: primary human bronchial epithelial cells. Summed up: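 Cells were dosed, incubated 24 h, then assayed for MMP-9 by ELISA; activity was fitted upward against DMSO. The system used human lung primary bronchial epithelial cells, with SRB total-protein staining run alongside for cytotoxicity.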

For assay [18], the target named is Estrogen receptor (Homo sapiens) + Estrogen receptor beta (Homo sapiens) (UniProt P03372+Q92731). As to the kind of experiment: OT_ER_ERaERb_1440: Odyssey Thera (OT) 24-hour HEK293T Protein-Complementation Assay for Estrogen Receptor-alpha/-beta Homodimer (AID 2283356).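 Note: heteromer of ER alpha and ER beta binding domains; hits raise reporter fluorescence and both agonists and antagonists give an increase.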 Summed up:
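Heterodimerisation of ERα (aa 310-547) and ERβ (aa 263-489) ligand binding domains was tracked as fluorescence gain in stably transfected HEK293T cells following 24 h dosing, normalised to DMSO controls.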

Assay [19] deals with Retinoic acid receptor alpha (Homo sapiens) (UniProt P10276). In words: NVS_NR_hRARa_Agonist: NovaScreen (NVS) Nuclear Receptor Binding Assay for human Retinoic Acid Alpha Receptor Agonism (RAR) (AID 2283361). A digest of the protocol:
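Agonist-mode TR-FRET binding format using extracted protein, measured at 2 h post-dosing. Initial duplicate single-point screen at 25 uM preceded concentration series for actives; activity was normalized to DMSO baseline.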

Results filed as inconclusive are left out. More than one record can exist for a structure, and the calls need not agree. Active and inactive are the calls of the source. Rule for the calls, unless noted: active = hit-call score of the fitted dose curve at least 0.9, where 1 is the maximum; inconclusive = response in the unintended direction; inactive = score below 0.9.

What is called AC50 is the concentration giving half of the maximal activity seen.

Sequence of AR (gene 367) (P10275 whole entry, looked up): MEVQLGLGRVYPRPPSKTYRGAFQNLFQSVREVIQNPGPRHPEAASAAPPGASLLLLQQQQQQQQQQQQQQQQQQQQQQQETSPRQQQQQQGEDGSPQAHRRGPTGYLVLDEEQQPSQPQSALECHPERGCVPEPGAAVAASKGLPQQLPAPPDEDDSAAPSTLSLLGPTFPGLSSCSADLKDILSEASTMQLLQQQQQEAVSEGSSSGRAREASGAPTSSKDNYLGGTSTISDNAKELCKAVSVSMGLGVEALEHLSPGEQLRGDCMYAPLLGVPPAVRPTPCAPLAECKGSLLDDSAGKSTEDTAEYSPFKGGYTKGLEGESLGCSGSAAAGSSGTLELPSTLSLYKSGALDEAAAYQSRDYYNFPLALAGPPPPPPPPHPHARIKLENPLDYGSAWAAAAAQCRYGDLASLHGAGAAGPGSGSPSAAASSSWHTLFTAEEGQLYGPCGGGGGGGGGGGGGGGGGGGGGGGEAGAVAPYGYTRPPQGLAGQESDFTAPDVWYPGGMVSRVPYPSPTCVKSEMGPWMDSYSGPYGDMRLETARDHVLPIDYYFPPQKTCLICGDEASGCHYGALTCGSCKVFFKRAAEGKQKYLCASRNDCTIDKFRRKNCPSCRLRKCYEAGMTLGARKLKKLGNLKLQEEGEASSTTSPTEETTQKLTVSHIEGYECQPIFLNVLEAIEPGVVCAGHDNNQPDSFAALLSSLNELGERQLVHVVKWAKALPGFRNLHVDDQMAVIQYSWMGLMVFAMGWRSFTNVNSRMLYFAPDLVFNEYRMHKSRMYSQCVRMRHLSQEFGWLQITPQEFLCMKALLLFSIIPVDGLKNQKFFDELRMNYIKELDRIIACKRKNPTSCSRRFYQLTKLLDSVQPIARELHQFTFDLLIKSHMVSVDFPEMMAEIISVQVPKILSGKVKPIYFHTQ
Sequence of Nucleoli Translocation, AR (gene 367) (P10275 whole entry, looked up): as above
Sequence of human CYP19A1, CYP19A1 (gene 1588) (P11511 whole entry, looked up): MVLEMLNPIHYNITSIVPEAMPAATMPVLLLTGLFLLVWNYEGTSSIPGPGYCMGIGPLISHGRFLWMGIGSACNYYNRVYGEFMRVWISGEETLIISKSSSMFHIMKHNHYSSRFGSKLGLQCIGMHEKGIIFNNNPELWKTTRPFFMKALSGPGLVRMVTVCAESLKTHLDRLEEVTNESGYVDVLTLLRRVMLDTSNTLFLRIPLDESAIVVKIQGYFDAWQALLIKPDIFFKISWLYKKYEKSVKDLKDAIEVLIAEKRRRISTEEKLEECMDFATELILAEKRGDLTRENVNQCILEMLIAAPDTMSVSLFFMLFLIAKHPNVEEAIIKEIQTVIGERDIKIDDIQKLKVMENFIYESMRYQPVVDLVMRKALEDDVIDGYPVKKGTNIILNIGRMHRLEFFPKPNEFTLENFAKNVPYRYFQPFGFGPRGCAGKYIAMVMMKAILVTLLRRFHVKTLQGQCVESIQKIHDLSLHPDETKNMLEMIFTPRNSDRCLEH
Sequence of human Dual Specificity Protein Phosphatase 3 (DUSP3), DUSP3 (gene 1845) (P51452 whole entry, looked up): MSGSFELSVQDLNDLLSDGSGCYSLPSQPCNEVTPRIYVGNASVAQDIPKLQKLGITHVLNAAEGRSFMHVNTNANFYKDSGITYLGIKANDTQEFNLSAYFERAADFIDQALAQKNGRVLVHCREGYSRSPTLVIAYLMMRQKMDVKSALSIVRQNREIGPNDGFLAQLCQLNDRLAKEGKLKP
Sequence of Estrogen receptor (Homo sapiens) + Estrogen receptor beta (Homo sapiens) (P03372 whole entry, looked up, the tested form may be a part): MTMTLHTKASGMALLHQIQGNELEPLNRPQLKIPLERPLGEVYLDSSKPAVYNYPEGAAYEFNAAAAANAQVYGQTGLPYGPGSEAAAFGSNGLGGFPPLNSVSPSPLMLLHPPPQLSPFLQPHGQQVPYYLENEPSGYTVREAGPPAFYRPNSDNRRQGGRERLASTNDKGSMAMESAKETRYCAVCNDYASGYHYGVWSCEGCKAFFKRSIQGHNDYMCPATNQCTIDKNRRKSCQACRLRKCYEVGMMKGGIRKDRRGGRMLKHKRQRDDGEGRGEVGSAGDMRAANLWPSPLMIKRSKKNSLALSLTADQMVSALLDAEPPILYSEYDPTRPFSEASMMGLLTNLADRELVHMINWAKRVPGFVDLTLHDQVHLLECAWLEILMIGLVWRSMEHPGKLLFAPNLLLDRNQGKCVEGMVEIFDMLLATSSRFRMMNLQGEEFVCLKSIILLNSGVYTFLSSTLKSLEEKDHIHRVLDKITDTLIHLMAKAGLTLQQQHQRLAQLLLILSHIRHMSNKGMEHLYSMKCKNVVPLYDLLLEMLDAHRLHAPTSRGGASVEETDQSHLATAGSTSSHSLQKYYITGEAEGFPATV
Sequence of Estrogen receptor (Homo sapiens) + Estrogen receptor beta (Homo sapiens) (Q92731 whole entry, looked up, the tested form may be a part): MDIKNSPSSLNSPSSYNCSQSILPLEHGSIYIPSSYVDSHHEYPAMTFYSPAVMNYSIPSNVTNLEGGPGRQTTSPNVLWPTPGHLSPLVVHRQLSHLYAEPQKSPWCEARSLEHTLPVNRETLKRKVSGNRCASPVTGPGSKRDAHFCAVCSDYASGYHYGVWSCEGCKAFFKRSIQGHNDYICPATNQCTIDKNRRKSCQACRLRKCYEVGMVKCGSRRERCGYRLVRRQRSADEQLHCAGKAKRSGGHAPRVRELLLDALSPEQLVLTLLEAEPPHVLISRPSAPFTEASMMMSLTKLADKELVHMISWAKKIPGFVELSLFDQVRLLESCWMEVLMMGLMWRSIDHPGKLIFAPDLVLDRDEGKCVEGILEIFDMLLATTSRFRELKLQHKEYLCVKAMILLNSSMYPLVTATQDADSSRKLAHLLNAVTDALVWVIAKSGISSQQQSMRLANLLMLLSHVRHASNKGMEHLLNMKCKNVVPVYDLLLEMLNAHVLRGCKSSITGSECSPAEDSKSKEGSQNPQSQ
Sequence of Retinoic acid receptor alpha (Homo sapiens) (P10276 whole entry, looked up): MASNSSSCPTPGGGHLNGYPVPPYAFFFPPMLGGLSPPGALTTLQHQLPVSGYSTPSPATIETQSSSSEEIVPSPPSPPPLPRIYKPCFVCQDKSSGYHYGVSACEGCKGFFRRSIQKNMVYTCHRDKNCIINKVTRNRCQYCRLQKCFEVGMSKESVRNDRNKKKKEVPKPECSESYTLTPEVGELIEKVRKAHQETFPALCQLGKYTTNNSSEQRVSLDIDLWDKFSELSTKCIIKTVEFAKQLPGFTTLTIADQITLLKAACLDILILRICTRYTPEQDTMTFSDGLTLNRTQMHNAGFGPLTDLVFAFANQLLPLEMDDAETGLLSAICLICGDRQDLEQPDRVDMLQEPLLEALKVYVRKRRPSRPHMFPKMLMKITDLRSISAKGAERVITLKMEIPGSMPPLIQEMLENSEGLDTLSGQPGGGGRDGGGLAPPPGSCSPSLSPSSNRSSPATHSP
Sequence of rat Peripheral-type Benzodiazepine Receptor (PBR), Tspo (gene 24230) (P16257 whole entry, looked up): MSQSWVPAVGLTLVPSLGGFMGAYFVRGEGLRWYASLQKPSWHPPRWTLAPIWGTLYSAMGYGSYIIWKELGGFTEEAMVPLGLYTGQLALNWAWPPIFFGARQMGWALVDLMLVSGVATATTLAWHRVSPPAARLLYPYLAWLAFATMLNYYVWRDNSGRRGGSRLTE

In the case of `CN(C)CCC(c1ccc(Cl)cc1)c1ccccn1` (stereo not given), the call in assay [1], in assay [2], in assay [3] and in assay [4] was inactive.
For the compound `C[C@H]1C[C@H]2[C@@H]3CCC4=CC(=O)C=C[C@]4(C)[C@@]3(F)[C@@H](O)C[C@]2(C)[C@@]1(O)C(=O)CO`, the compound was classed as inactive in assay [5], in [6] and in assay [7].
As for `CC1(C)S[C@@H]2[C@H](NC(=O)[C@H](N)c3ccccc3)C(=O)N2[C@H]1C(=O)O`, in [8], the half-maximal activity concentration (AC50) is 8.24 µM (active).
Regarding `CN(C)c1ccc(C(c2ccccc2)c2ccc(N(C)C)cc2)cc1`, the AC50 in [9] was 0.356 µM (active); in assay [10], 25 µM (active).
For the compound `CCCCCCCCCCCCCCCCCC[N+](C)(C)C`, the AC50 in assay [8] is 7.9 µM (active). In [11], the outcome was inactive.
Turning to `Cc1cc(C)c(S(=O)(=O)O)cc1N=Nc1cc(S(=O)(=O)O)c2ccccc2c1O`, the outcome (with AR (gene 367); in assay [12]) was inactive.
Regarding `CC1=NN(c2cc(Cl)c(S(=O)(=O)O)cc2Cl)C(=O)C1N=Nc1ccc(S(=O)(=O)O)cc1` (stereo not given), the result in [13] was inactive.
As to `CN(C)Cc1cc(C(C)(C)C)c(O)c(C(C)(C)C)c1`, the result in assay [14], in [15], in assay [16] and in assay [17] was inactive. For the same compound, the half-maximal activity concentration (AC50) in assay [16] is 20 µM (active); in assay [17], 10.7 µM (active).
On to `NC(N)=Nc1nc(CSCCC(N)=NS(N)(=O)=O)cs1`, for which the compound was classed as inactive in assay [1], in assay [2], in assay [3] and in [4].
For the compound `CCCCCCC1CCC(=O)O1` (stereo not given), the outcome in assay [18] was inactive.
As to `O=C(c1ccccc1)c1ccccc1O`, the compound was called inactive in assay [12].
Take `C=C1CC[C@H]2C[C@@H]1C2(C)C`: the result in assay [18] was inactive.
Regarding `Cc1cc(O)cc(C)c1Cl`, the outcome in [19] was inactive.
For the compound `CO[Si](CCCNCCN)(OC)OC`, in the assay with AR (gene 367), the result was inactive.
With `O=C(OCc1ccccc1)c1ccccc1`, the result in [13] was inactive.
For `Sc1nc2ccccc2s1`, the AC50 in assay [9] was 5 µM (active).
As for `O=C(C(=O)c1ccccc1)c1ccccc1`, in assay [10], the AC50 was 1.86 µM (active). The outcome in assay [11] was inactive.
With `c1cc[c]([Bi]([c]2ccccc2)[c]2ccccc2)cc1`, the result in assay [5], in assay [6] and in assay [7] was inactive.
With `CCCCCC[C@@H](O)C/C=C\CCCCCCCC(=O)O`, the AC50 in [14] was 30.9 µM (active). Besides, the result in assay [15] was inactive.
Turning to `Cc1cc2nc3c(=O)[nH]c(=O)nc-3n(C[C@H](O)[C@H](O)[C@H](O)CO)c2cc1C`, in assay [19], the AC50 is 6.52 µM (active).
